Data published in the supplement of paper PMC3334620.
Over roughly 33,000 sequences, “E-score (-0.5 to 0.5)” has its median near -0.035; the highest 2% begin near 0.35. Many of the other results were omitted from the sample, so the highest values are more common in it than they were.

The sequences below were run against T1, Pdr3 (UniProt P33200) (assay: PBM E-score (8-mer binding enrichment) (E-score (-0.5 to 0.5)); higher = stronger / more preferred TF binding). Conditions: protein concentration: 200 nM; construct: GST-full length.
T1 sequence: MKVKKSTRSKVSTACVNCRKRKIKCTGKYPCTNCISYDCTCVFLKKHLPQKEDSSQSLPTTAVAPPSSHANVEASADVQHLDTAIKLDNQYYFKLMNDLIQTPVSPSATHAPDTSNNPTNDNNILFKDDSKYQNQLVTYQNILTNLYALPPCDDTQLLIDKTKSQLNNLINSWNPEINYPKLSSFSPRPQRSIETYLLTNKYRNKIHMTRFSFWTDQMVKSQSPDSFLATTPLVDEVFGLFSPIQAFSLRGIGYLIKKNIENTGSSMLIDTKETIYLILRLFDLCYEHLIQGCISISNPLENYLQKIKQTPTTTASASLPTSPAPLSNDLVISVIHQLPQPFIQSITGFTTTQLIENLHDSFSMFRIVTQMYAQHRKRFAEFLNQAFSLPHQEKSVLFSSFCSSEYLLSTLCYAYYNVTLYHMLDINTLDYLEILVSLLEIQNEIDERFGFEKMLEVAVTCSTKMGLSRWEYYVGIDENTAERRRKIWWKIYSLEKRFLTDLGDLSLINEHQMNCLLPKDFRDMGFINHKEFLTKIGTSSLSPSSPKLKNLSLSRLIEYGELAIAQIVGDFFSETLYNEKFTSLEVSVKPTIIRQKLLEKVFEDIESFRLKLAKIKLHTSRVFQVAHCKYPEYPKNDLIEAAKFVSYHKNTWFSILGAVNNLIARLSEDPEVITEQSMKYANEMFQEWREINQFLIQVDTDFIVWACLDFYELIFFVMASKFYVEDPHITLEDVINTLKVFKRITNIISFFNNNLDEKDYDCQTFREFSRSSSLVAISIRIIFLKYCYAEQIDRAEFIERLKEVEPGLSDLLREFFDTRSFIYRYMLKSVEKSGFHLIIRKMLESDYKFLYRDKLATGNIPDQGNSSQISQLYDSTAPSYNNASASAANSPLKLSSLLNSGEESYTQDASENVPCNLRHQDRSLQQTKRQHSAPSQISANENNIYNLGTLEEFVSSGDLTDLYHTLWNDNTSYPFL
Summary of the method: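 Masliner-normalised scans of fluorescent anti-GST signal were the basis for scoring. That signal came from GST-tagged yeast transcription factors applied at about 100-200 nM to double-stranded universal all-10-mer Agilent arrays on fresh or once-stripped slides. Each ungapped eight-base word, pooled with its reverse complement, received an E-score from the Universal PBM Analysis Suite.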

Sequence | PBM E-score
CCGCCAGC | 0.105
TAACCGGA | 0.308
CATACGGA | 0.359
GCCCTAAA | -0.219
CACCCGCA | 0.115
CCCGGGCA | 0.375
AAAGGCAA | -0.0369
GGTTTCGA | 0.134
CAAAGAGC | -0.0254
AGCGGCAC | 0.118
GGCCCCGA | 0.181
ACGAGCCG | 0.134
ATCCGGTC | 0.215
CCACGGCG | 0.182
CACAGAGG | -0.0837
GTACGGAA | 0.402
CTCACCAG | -0.147
ATAGCTAC | -0.0621
ATCACCCG | 0.358
ATAAATAC | 0.176
CGGAACAA | 0.476
GTCGGAAA | 0.416
CCGGCGGA | 0.449
TATCTTAA | -0.0962
CTCGGTCA | 0.00197
CATCTACC | 0.0434

Sequence | PBM E-score
CCTCCCGA | 0.103
AATGAAAC | 0.059
GACGGAAC | 0.475
ATCGTTTG | 0.0176
GCCGGGCA | 0.282
AGCCTTAG | -0.37
AGGCGCCG | 0.161
AGTCTTAG | -0.224
CCGGAGCC | 0.403
TGGAGTAA | -0.0368
GAGCCGGC | 0.324
GCCGGGAA | 0.304
GGGGTCCA | -0.138
AGCTTCCG | 0.416
AATCTTGT | 0.126
CCTAGTGC | -0.0662
TCCGCAGA | 0.258
CCGATTCC | 0.395
ATCCCGTC | 0.311
GGGGATTA | 0.162
CAGGCCAC | 0.00119
ACTCGGAT | 0.256
ACGATCCC | 0.183
CGAACTCC | 0.132
GCGAGAAA | -0.0403
ACCTAAAG | -0.12

Sequence | PBM E-score
ATCGCGGG | 0.186
GTTTCCGA | 0.429
CTTGTTCC | 0.207
CGTCCGGC | 0.321
CCTAGATC | -0.201
ATCCGCAG | 0.316
AATATTCG | 0.0118
CTGGCCAA | 0.0275
TCCACGCA | -0.174
GGGGAATA | 0.121
AATATTAA | 0.244
ATATCTGC | -0.044
GGATTCCC | 0.231
TACTCGGA | 0.336
CACTTTAG | -0.149
CAGCATGG | -0.00655
ACTCGGAC | 0.305
CTTACCAA | -0.108
GAGGCTGA | -0.305
CCCCCGGA | 0.311
AGGAGAAT | -0.00643
GGTTGCCA | 0.233
GGAACTCC | 0.366
ATCTCCGG | 0.4
CGTACCAC | -0.102
CCAACGGG | 0.213

Sequence | PBM E-score
ATCGGAGC | 0.275
AATTTTAG | -0.194
GACGCTAA | -0.213
AGAAGCAC | -0.185
AGGCGGCG | 0.0493
GGGAATCA | 0.0382
ACTTAACC | -0.166
TACTCAGA | -0.0418
ACATCCGG | 0.378
CAGGGCTA | -0.258
CTAAGATC | -0.0406
TCGGTAGA | -0.027
ACGGTTAT | -0.0715
GCGTAGCA | 0.0185
GACCGGCA | 0.0622
CGAAAGCC | -0.105
GCTCGAAA | 0.0413
CTACAGCC | -0.129
CGTAGAGA | -0.182
ATTCCAGC | 0.0377
CTTCGCCC | 0.0168
ACGGCGCC | 0.243
CCCATGGA | -0.0126
CATTCGGC | 0.145
CCCACCCC | 0.198
CGAACTGA | 0.0143

Sequence | PBM E-score
GAGACTCA | -0.204
CGGGGTTA | 0.304
TGCAATAA | -0.00943
GGATAAAC | 0.195
CGGAAATA | 0.45
CGGAGCCG | 0.369
GACCCGAC | 0.21
TTACGGAA | 0.419
ACCACGGG | 0.205
AATCAACA | 0.115
AGATCGGA | 0.394
CATCCGCC | 0.345
CGGAATTC | 0.434
CCTGCAGA | -0.0209
AAATCCAT | 0.17
CGCCGGAC | 0.316
AACCCGCG | 0.431
AACTCGGA | 0.296
CGGGACCG | 0.373
CTCAACTA | -0.0622
ATCCCGAG | 0.395
AGCTCTGC | -0.217
CTGAAGTC | 0.0005
ACTAGGGA | -0.253
ATTCCGCG | 0.479
CGCGGTAC | 0.367

Sequence | PBM E-score
ACGGCTAG | -0.152
CCCCCCAG | -0.372
CCCCGGAG | 0.355
ATCGCCGA | 0.154
AGGCCGGC | 0.291
CACGGATA | 0.373
GAGTGATC | 0.0656
ACAGTGAC | 0.0756
CTGCCGGC | 0.339
ACAAGGTG | -0.125
ACGGGACG | 0.295
CCTTTCCA | -0.0113
GGGCGGGA | 0.35
CCGGCCGC | 0.317
ACTACGGA | 0.362
ACATCCCG | 0.415
AATTCCGT | 0.449
CGGGACAG | 0.359
ATTCCGGC | 0.448
GCGGCGCC | 0.353
CTCCGGGA | 0.399
TAGGGTGA | 0.00768
TCGGACCA | 0.292
ACCGGGCA | 0.102
CTGGGATA | 0.0272
AATCGGAC | 0.212

Sequence | PBM E-score
TCCCATCA | -0.209
CCGCCGGA | 0.415
ACTCCGAA | 0.238
CAGCTCTA | -0.128
AAGCTGTC | -0.208
CTGAATTC | -0.136
ATGGAGCG | 0.0393
GACCTACC | 0.0277
CTCCGGAC | 0.382
CCTCGGAG | 0.283
CGGAACTC | 0.452
ATCCGTTA | 0.364
CGGTACCA | 0.0596
AACTGGCA | -0.0302
CCGGGCTC | 0.224
TAGTTGGA | -0.0882
CCCAACCG | 0.00518
ATTGCGGA | 0.328
CAGAAATC | -0.108
ATTGTGGC | 0.0289
